This is an account of results in PubChem BioAssay (NCI).

This is part of a sample that, as a whole, favours compounds with a hit. Of some 83,000 tested, about 20% had one in any assay.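 Compound tested at a single concentration for 48 hours in 96-well plates; a percent growth value below 10 was scored as active.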 A number with no mark means an inactive call. The source made the active and inactive calls.

Common to all, as to test: NCI-60 one-dose screen, 48 h (100 = growth as untreated, 0 = no growth, -100 = all killed)
What all share (settings): 10 µM unless noted

Experiment [1] has as its system NCI-H23 lung.
Experiment [2] relates to NCI-H226 lung.
Experiment [3] has as its system NCI-H322M lung.
Experiment [4] deals with HOP-62 NSCLC.
Experiment [5] relates to NCI-H460 lung.
Experiment [6] concerns HOP-92 NSCLC.
Experiment [7] relates to NCI-H522 lung.
Experiment [8] has as its system A549/ATCC NSCLC.
Experiment [9] has as its system 786-0 renal.
The test system of experiment [10] is COLO 205 colon.
For experiment [11], the system named is DU-145 prostate.
In experiment [12] the test system is K-562 leukemia.
The subject of experiment [13] is MALME-3M melanoma.
In experiment [14] the test system is MDA-MB-231 breast.
Experiment [15] relates to RXF 393 renal.
Experiment [16] has as its system SF-268 CNS.
The subject of experiment [17] is SF-295 CNS.
Experiment [18] relates to SF-539 CNS.
Experiment [19] deals with UACC-257 melanoma.
For experiment [20], the system named is M14 melanoma.

Consider `COc1cc(-c2nc3ccc(C)cc3[nH]2)ccc1OCC(=O)N=Nc1c(O)[nH]c2ccc(Cl)cc12`, for which the growth is 23.2% in experiment [1]; 86.8% in experiment [2]; 36.9% in experiment [3]; 18.3% in [4]; -56.1% (active) in [5]; 2.42% (active) in experiment [6]. For the same compound, the growth in experiment [7] was 20.6%; in experiment [8], 29.7%; in experiment [9], -82.5% (active); in [10] it was -15.9% (active); in [11], 22.9%; in experiment [12] it was -39.3% (active). For the same compound, the growth in experiment [13] was -26.9% (active); in experiment [14], -61.6% (active); in [15], -40.7% (active); in [16] it was 31.4%; in experiment [17], -7.5% (active); in [18], -80% (active). Moreover, the growth in experiment [19] was 39.4%; in experiment [20], 3.17% (active).
For the compound `C[Se]C(=O)CC1=C2C=C(F)C=CC2/C(=C\c2ccc(S(C)=O)cc2)C1C` (stereo not given), the growth in experiment [1] is 13.5%; in experiment [2], 1.21% (active); in [3] it was 14.1%; in experiment [4] it was -24.3% (active); in [5], -1% (active); in experiment [6], -41.4% (active). In addition, the growth in [7] was 12.9%; in experiment [8] it was -60.1% (active); in experiment [9] it was 3.8% (active); in [10], -17.4% (active); in experiment [11], -50.5% (active); in experiment [12] it was 28.6%. Moreover, the growth was -68.7% (active) in experiment [13]; -46% (active) in experiment [14]; 6.68% (active) in experiment [15]; -28.2% (active) in [16]; 11.3% in experiment [17]; -30.3% (active) in [18]. For the same compound, the growth in experiment [19] is -21.5% (active); in experiment [20] it was 7.44% (active).
Regarding `CCC(CC)(N(CC(=O)O)CC(=O)O)C(CC)(CC)N(CC(=O)O)CC(=O)O`, the growth in experiment [1] was 106%; in experiment [2], 106%; in experiment [3], 122%; in [4], 103%; in [5], 108%; in [6] it was 95.6%. In addition, the growth in experiment [7] was 100%; in experiment [8], 91.3%; in experiment [9], 109%; in experiment [10], 113%; in experiment [11] it was 119%; in [12] it was 101%. For the same compound, the growth was 133% in experiment [13]; 110% in experiment [14]; 120% in experiment [15]; 114% in experiment [16]; 108% in experiment [17]; 109% in [18]. For the same compound, the growth in [19] is 100%; in experiment [20] it was 106%.
Regarding `c1ccc(CCc2ccccc2-c2cc(-c3ccccc3)on2)cc1`, the growth is 75.1% in [1]; 96.5% in experiment [2]; 87% in [3]; 96.5% in [4]; 82.4% in experiment [5]; 103% in experiment [6]. The growth in experiment [7] is 80.1%; in [8], 97.7%; in experiment [9] it was 94.5%; in [10], 100%; in [11], 92%; in experiment [12], 71.2%. The growth in [13] is 102%; in experiment [14], 84.3%; in experiment [15], 94.2%; in experiment [16] it was 97.1%; in experiment [17], 96.3%; in [18], 93.8%. Also, the figures for the growth in experiment [19] and in experiment [20] were 99.9% and 87.8%, respectively.
As to `Nc1n[nH]c2ccc([C@@H]3Nc4cc5[nH]ncc5cc4[C@H]4C5CCC(C5)[C@@H]34)cc12` (stereo not given in full), the growth in experiment [1] was 27.3%; in experiment [2], 15%; in experiment [3], 43%; in experiment [4], 46.9%; in experiment [5], 7.16% (active); in [6], 58.2%. In addition, the growth was 13.9% in experiment [7]; 24.6% in experiment [8]; 28.3% in experiment [9]; -11.9% (active) in experiment [10]; 21.2% in experiment [11]; 10.6% in [12]. In addition, the growth was 46.9% in experiment [13]; 12.7% in experiment [14]; -2.95% (active) in [15]; 45.4% in [16]; 11.8% in experiment [17]; -11.3% (active) in [18]. The growth in experiment [19] is 67.4%; in experiment [20], -3.7% (active).
Regarding `Cn1cc(-c2nn3cc(-c4ccccc4)nc3s2)c2ccccc21`, the growth in experiment [1] is 79.2%; in [2], 69.5%; in experiment [3] it was 71%; in experiment [4], 61.4%; in experiment [5] it was 79.9%; in experiment [6] it was 71.9%. In addition, the growth in experiment [7] is 38.9%; in experiment [8], 66.1%; in [9] it was 99.4%; in experiment [10], 73.7%; in experiment [11], 99.2%; in [12], 29.3%. Also, the growth in [13] is 55.3%; in experiment [14], 67.3%; in [15], 89.3%; in experiment [16], 81.2%; in experiment [17] it was 78.9%; in experiment [18], 78%. The growth in [19] was 76.9%; in experiment [20], 51.5%.
Take `N#Cc1c(Nc2ccc(F)cc2)n[nH]c1-c1cccs1`: the growth was 85.2% in experiment [1]; 88.9% in experiment [2]; 102% in experiment [3]; 110% in experiment [4]; 107% in [5]; 87.5% in experiment [6]. The growth in experiment [7] is 97.1%; in experiment [8], 115%; in [9], 98.3%; in [10], 128%; in experiment [11] it was 113%; in experiment [12] it was 99.2%. The growth in [13] is 108%; in experiment [14], 89.5%; in experiment [15] it was 112%; in experiment [16], 98%; in experiment [17], 97.7%; in [18], 98.8%. Further, the growth is 120% in experiment [19] and 104% in experiment [20].
`COC(c1ccc2ccccc2c1)C(C)C(F)F` (stereo not given): the growth in experiment [1] is 95.7%; in experiment [2], 100%; in experiment [3], 99.6%; in experiment [4], 86.7%; in experiment [5], 111%; in [6], 107%. Further, the growth in experiment [7] was 86.9%; in [8] it was 96.8%; in experiment [9], 90.5%; in experiment [10] it was 112%; in [11], 110%; in experiment [12] it was 97.1%. Also, the growth is 99.5% in experiment [13]; 111% in experiment [14]; 106% in experiment [15]; 100% in experiment [16]; 97.1% in experiment [17]; 95.2% in experiment [18]. Besides, the growth is 91.3% in experiment [19] and 99.1% in experiment [20].
